# ADAM10 inh = inhibitors of human ADAM10; inhibition, % at 7 µM; recombinant ADAM10, EDANS/DABCYL FRET peptide cleavage, 3 h; 0.62% of 370,000 active; O14672;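 active = inhibition above a per-campaign cutoff equal to the mean of compounds falling between control-based bounds plus 3 SD, cut at about 20% in these data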
# proKLK7 act = activators of human kallikrein-7 zymogen. P49862. purified proKLK7, EDANS-DABCYL substrate fluorescence; 100% is mature enzyme control, 0% vehicle. 0.9% of 370,000 active. activation, % at 7 µM;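 active = activation above the mean of all tested compounds plus 3 SD, computed per campaign excluding outliers beyond control limits, cut at about 13% in these data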
# PLCg1 inh = inhibitors of human phospholipase C gamma1. 0.84% of 370,000 active. purified PLC-gamma1, fluorogenic substrate, fluorescence. P19174. inhibition, % at 12.2 µM; in the data active = inhibition above about 9.5%
# ADAM17 inh = ADAM17 inhibition, QFRET primary screen; AID 720648; inhibition, % at 6.95 µM; P78536; 0.83% of 370,000 active; recombinant ADAM17, EDANS/DABCYL FRET peptide cleavage;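 active = inhibition above the mean of compounds lying between control limits plus 3 SD, set per campaign, cut at about 8.5% in these data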
# PLCb3 inh = PLC-beta3 (human) inhibition, primary screen; Q01970; Purified PLC-beta3, fluorogenic substrate, fluorescence; inhibition, % at 12.2 µM; 0.18% of 370,000 active; AID 720704
# PLCgamma1 ctr = inhibits human PLC-gamma1 in PLC-beta3 counter-screen; inhibition, % at 12.3 µM; purified PLC-gamma1, fluorogenic substrate, fluorescence; 3.1% of 3,300 active; shares compounds with PLCg1 inh; in the data active = inhibition above about 9.5%
# PLCb3 confirm = human PLC-beta3 inhibition, confirmation | shares compounds with PLCg1 inh | purified PLC-beta3, fluorogenic substrate fluorescence | inhibition, % at 12.3 µM | 1% of 3,300 active | AID 743261
# Hits are given with their value; . = inactive; / = no result given. Only some compounds are listed: those with a hit (about 2.9% of all), similar ones and a draw of the others. Rule as the data show it, unless noted: active = inhibition above about 11%; inactive = the rest.
SMILES,ADAM10 inh,proKLK7 act,PLCg1 inh,ADAM17 inh,PLCb3 inh,PLCgamma1 ctr,PLCb3 confirm
COc1ccc2cc(-c3cccc4[nH]cc(C)c34)ccc2c1,.,.,.,.,.,/,/
CCCC[C@H]1C2CC(OC(=O)Nc3cccc(C#N)c3)C(C2)[C@H]2CCCCN21 (stereo partly drawn),.,.,.,.,.,/,/
CCOc1ccc(NC(=O)c2ccc3[nH]c(=O)c(=O)[nH]c3c2)cc1,.,.,.,.,.,/,/
COC(=O)C1=C(C)N(Cc2ccccc2C(F)(F)F)C(=NCc2ccc3c(c2)OCO3)NC1c1cccc(Cl)c1 (stereo not drawn),.,.,12,.,.,.,.
Cc1ccc(SCc2cc(=O)n(C)[nH]2)cc1,.,.,11,.,.,.,.
CCOc1ccc(NC(=O)c2cccc(NC3=NC4CS(=O)(=O)CC4S3)c2)cc1 (stereo not drawn),.,.,9.9,.,.,.,.
CCN(CC)C(=O)C1=C(C)N(Cc2ccc(F)cc2)C(=O)C(CC(=O)NC2CCCCC2)C1 (stereo not drawn),.,.,.,.,.,/,/
O/N=C(/c1ccccc1)c1cc2cc(Br)cc(Br)c2o1,.,.,12,.,.,.,.
COc1ccccc1-c1coc2c(CN3C(C)CCCC3C)c(O)ccc2c1=O (stereo not drawn),.,.,.,.,.,/,/
CCc1cc2c(=O)c(-c3nc4ccccc4n3C)coc2c(CN2CCC(C)CC2)c1O,.,.,.,.,.,/,/
O=C1C(=O)N(Cc2ccc(-c3ccc(Cl)nc3)cc2)c2ccc(OC(F)(F)F)cc21,.,/,.,.,.,/,/
C[C@H](O)[C@@H]1C(=O)N2CCc3ccc(N4CCN(C)CC4)cc3[C@@H]2C[C@@H]1N(C)C(=O)c1cccnc1,.,.,.,.,.,/,/
CN(C)c1ccc(C2Nc3ccccc3C(=O)N2CCCN2CCOCC2)cc1 (stereo not drawn),.,.,.,.,.,/,/
CCN(C[C@H]1[C@@H](c2ccc(C3=CCCC3)cc2)[C@H](CO)N1C(=O)c1cccnc1)S(=O)(=O)c1ccccc1[N+](=O)[O-],.,.,.,.,.,/,/
Cc1ccccc1CC(=O)N1CCC(n2nnc3ncccc32)CC1,.,.,.,.,.,/,/
COC(=O)c1cc(COC(=O)c2nc3nc(C)cc(C)n3n2)oc1C,.,.,.,.,12,.,.
COc1ccc(Nc2cc(C)nc3nc(C)nn23)cc1Cl,.,.,9.6,.,.,.,.
COc1cccc(C(=O)n2ccc3ccc(-c4ccc5ccn(Cc6ccccc6)c5c4)cc32)c1,.,.,.,.,.,/,/
CC(C)c1cc(=O)n2[nH]c(SCc3ccccc3Cl)nc2n1,.,.,13,.,.,.,.
CCC1Sc2ccccc2N(CC(=O)NCCC(C)C)C1=O (stereo not drawn),.,.,13,.,.,.,.
C[C@H]1[C@@H](OC(=O)NC2CCC2)CC[C@@]23CCCN2C(=O)CCC[C@@H]13,.,/,.,.,.,/,/
CCOC(=O)N1CCN(C(=O)C[C@@H]2C(=O)N(CCc3ccc(Cl)cc3)/C3=C/CCCCC[C@@]32C(=O)OCC)CC1,.,.,.,.,.,/,/
CN1CC(=O)N(CC(=O)Nc2ccc(N(C)C)cc2)c2ccccc2C1=O,.,.,13.1,.,.,.,.
Cc1ccc(SCc2c(-c3ccccc3)nn(C)c2Cl)cc1,.,.,.,.,.,/,/
O=C(O)C[C@H]1c2cc(F)ccc2S(=O)(=O)N1C1CCCC1,.,.,10.1,.,.,.,.
SMILES,ADAM10 inh,proKLK7 act,PLCg1 inh,ADAM17 inh,PLCb3 inh,PLCgamma1 ctr,PLCb3 confirm
N=c1oc2ccc(Br)cc2cc1C(=O)NC1CCCCCC1,.,.,.,.,.,/,/
COc1ccc(S(=O)(=O)NCCCN2CCCC2=O)cc1OC,.,.,10.0,.,.,.,.
Cc1onc(-c2ccccc2)c1CNS(=O)(=O)c1cccc(Cl)c1,.,.,11,.,.,.,.
Cc1cccnc1NC(=O)Nc1cccc(C(F)(F)F)c1,.,.,10,.,.,.,.
CC(C)CC(NC(=O)c1ccccc1)C(=O)OCC(=O)Nc1ccc(Br)cn1 (stereo not drawn),.,.,11,.,.,.,.
CC(C)N1CCN(c2ccc(OCC3COC(Cn4cncn4)(c4ccc(Cl)cc4Cl)O3)cc2)CC1 (stereo not drawn),.,.,9.8,.,.,.,.
COc1ccc(NC(=O)Nc2cccc3c2O[C@H](CN(C)S(=O)(=O)c2c(C)noc2C)[C@@H](C)CN([C@H](C)CO)C3=O)cc1,.,.,.,.,.,/,/
COC(=O)c1c(C)[nH]c(C(C)=O)c1C,.,.,11,.,.,.,.
Cc1ccc(S(=O)(=O)NC(C)(C)CSc2nncn2N)cc1,.,.,11,.,.,.,.
O=C(c1cc(-c2ccccc2)nn1-c1ccccc1)N1CCN(S(=O)(=O)c2cccc(F)c2)CC1,.,.,9.9,.,.,.,.
CCOC(=O)c1c(C)c(C(=O)Nc2ccc(F)cc2)c(C)n1C,.,.,12.5,.,.,.,.
COC(=O)[C@]12CCCCC=C1N(Cc1ccco1)C(=O)[C@H](CC(=O)NCc1cccs1)C2,.,.,.,.,.,/,/
CCn1c(CNc2ccc(F)cc2)nnc1SCC(=O)Nc1ccccc1OC,.,.,11,.,.,.,.
Cc1ccccc1NC(=O)c1cc(-c2ccco2)nc2ccccc12,.,.,.,.,.,/,/
CCN(CC)CCNS(=O)(=O)c1ccc(Cl)cc1,.,.,.,.,.,/,/
CN(C)c1cccc(/C=C2\CC3(OC(=O)c4cccc(F)c4)CCCN2C3)c1 (stereo not drawn),.,.,.,.,.,/,/
O=C(CSc1nnnn1C1CCCCC1)N1CCN(C(=O)c2ccco2)CC1,.,.,12,.,.,.,.
CN(C)CCCNS(=O)(=O)c1ccc(NC2CCCCCC2)c([N+](=O)[O-])c1,.,.,15,.,.,.,.
S=C(Nc1ccccc1)c1ccccn1,.,.,11,.,12,.,.
COc1ccc(NC(=O)Nc2cccc3c2O[C@H](CN(C)S(=O)(=O)c2ccc(OC)cc2)[C@@H](C)CN([C@H](C)CO)C3=O)cc1,.,.,.,.,.,/,/
CSCCC(NC(=O)OCc1ccccc1)C(=O)NCc1cccnc1 (stereo not drawn),.,.,9.8,.,.,.,.
Cc1cc(NS(=O)(=O)c2ccc(NC(=O)CSc3nnc(SCc4ccc(Cl)cc4)s3)cc2)nc(C)n1,.,.,.,.,.,/,/
NS(=O)(=O)c1ccc(NCc2ccccc2OCc2ccccc2F)cc1,.,.,.,.,.,/,/
COCc1cc(N2CCN(C(=O)OC(C)(C)C)C[C@@H]2C)ccc1Br,.,.,.,.,.,/,/

# High-throughput results from PubChem BioAssay.
